In PubChem BioAssay (NCATS) one finds Potency, outcome and activity change, negative = inhibition data, which are given here for 51 compounds.

For assay [1], the system named is Zika virus NS2B-NS3 protease (unlinked complex). As to the kind of experiment: Primary screen GU Rhodamine qHTS for Zika virus inhibitors: Unlinked NS2B-NS3 protease assay (AID 1347159). Also: nearly all actives have a fitted effect of over 60% in size. The gist of the method:
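Noncovalent NS2B hydrophilic domain/NS3 protease complex (25 nM final) in 10 mM Tris-HCl pH 8.0, 0.01% Tween 20, preincubated 15 min with compounds (up to 114 microM), then 1.5 microM Rhodamine110 substrate. Fluorescence change over 15 min fitted to 4-parameter Hill.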

In assay [2] the test system is Zika virus NS2B-NS3 protease (linked construct). As to the kind of experiment: Primary screen NINDS Rhodamine qHTS for Zika virus inhibitors (AID 1347160). Also: nearly all actives have a fitted effect of over 55% in size. Also: potency is read from the fitted curve at half-maximal effect. In a few lines:
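Purified NS2B-NS3 protease with the NS2B hydrophilic domain joined by a flexible linker (25 nM) in 10 mM Tris-HCl pH 8.0, 0.01% Tween 20, preincubated 15 min at RT with compound; Rhodamine110 peptide substrate 1.5 µM; fluorescence change over 15 min; 4-parameter Hill fit.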
In general terms: Quantitative high-throughput screening tests each substance at several concentrations.

Assay [3] in a line: Vero cells viability qHTS for Zika virus inhibitors (AID 1347167). In a few lines: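 Counter-screen for cytotoxicity of hits from NS2B-NS3 protease qHTS. Overnight-attached cells (2.5 x 10^5 cells/mL, DMEM/4% FBS) were dosed in titration, incubated 24 to 48 hours, then assayed by CellTiter Glo.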
The nature of assay [4]: Tertiary RLuc qRT-PCR qHTS assay for Zika virus inhibitors (AID 1347169). Also: nearly all actives have a fitted effect of over 55% in size. Also: potency is read from the fitted curve at half-maximal effect. As to activity change, negative = inhibition: top concentration of the series differs between compounds. The gist of the method:
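Vero cells (1,000/well) infected with recombinant ZIKV-RLuc (Cambodian) at MOI 1-2 after compound addition, 48-72 hrs at 37 degrees C. Live-cell Renilla luciferase substrate added; luminescence read after 1-1.5 hrs.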
Background: Quantitative PCR measures a nucleic acid by following its amplification.

Assay [5] can be described thus: qHTS for inhibitors of adenylyl cyclases using a fission yeast platform: a pilot screen against the NCATS LOPAC library (AID 1347410). In a few lines:
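S. pombe CHP2027 (AC9-GNAS-PDE4D2) carrying PKA-repressed fbp1-GFP, incubated 18 h at 30C in EMM with LOPAC compounds at up to 57 uM. GFP gain-of-signal read by laser scanning cytometry; DMSO negative control.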

The nature of assay [6]: qHTS to identify inhibitors of the type 1 interferon - major histocompatibility complex class I in skeletal muscle: primary screen against the NCATS Mechanism Interrogation Plate v5.0 (MIPE) Libary (AID 1347411). Also: nearly all actives have a fitted effect of over 65% in size. In a few lines:
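Luminescence from HiBiT-tagged endogenous HLA-B*08:01 served as the MHC class I read-out. CRISPR-engineered C25cl48 human myoblasts received 4.0 ng/ml IFN-beta plus compound for 24 hrs, with an 11-point, 1:3 series topping at 46 uM final.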

Assay [7] is described as follows: ZIKV-mCherry secondary qHTS for Zika virus inhibitors (AID 1347158). Also: top concentration of the series differs between compounds. The gist of the method:
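Vero, 5,000 cells/well, o/n 37 °C; cpd pin-transferred in DMSO; ZIKV-mCherry MOI 1, 48-72 h 37 °C; 32% PFA stock fix, Hoechst; imaged 10x DAPI/mCherry; mCherry+ threshold 450 RFU; % infection.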

Assay [8] concerns Zika virus NS2B-NS3 protease (linked). As to the kind of experiment: 384 well plate NINDS AMC confirmatory qHTS for Zika virus inhibitors (AID 1347163).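 Also: linked protease at 5 30 or 60 nM final depending on run; fluorescence of AMC released from Ac-VKTGKR-AMC peptide cleaved by the protease; top concentration of the series differs between compounds; nearly all actives have a fitted effect of over 50% in size.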 In a few lines: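 Linked NS2B-NS3 protease (final 5 nM, 30 nM or 60 nM) was preincubated with compounds (final up to 1 mM) for ~15 minutes. Ac-VKTGKR-AMC substrate (final 30 microM) then reacted for 25 minutes at room temperature in the dark. Fluorescence (ex 355/em 460 nm) was normalized to no-enzyme and no-inhibitor controls.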

Assay [9] has as its system Zika virus NS2B-NS3 protease (linked construct). Nature of the assay: 384 well plate NINDS Rhodamine confirmatory qHTS for Zika virus inhibitors (AID 1347164).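 Also: fluorescence from protease cleavage of Ac-LKRR-rhodamine 110 substrate; nearly all actives have a fitted effect of over 65% in size.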 Also: potency is read from the fitted curve at half-maximal effect. As to activity change, negative = inhibition: top concentration of the series differs between compounds. The gist of the method:
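Linked NS2B-NS3 protease (final 5, 30 or 60 nM) preincubated ~15 minutes with compounds, then 10 microM Ac-LKRR-Rhodamine 110 added. Fluorescence (485/538 nm) read after 25 minutes at room temperature, normalized to no-enzyme and no-inhibitor controls.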

Assay [10] can be described thus: qHTS to identify inhibitors of the type 1 interferon - major histocompatibility complex class I in skeletal muscle: primary screen against the NCATS Pharmaceutical Collection (AID 1347407).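 Also: luminescence of HiBiT knocked into endogenous HLA-B as interferon-induced MHC class I level.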 Also: potency is read from the fitted curve at half-maximal effect. In a few lines:
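Immortalized human myoblasts (C25cl48) with HiBiT knocked into endogenous HLA-B*08:01 were stimulated with 4.0 ng/ml IFN-beta and treated with compounds ([…] top 46 uM) for 24 hrs at 37 C. HiBiT lytic luminescence read.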

Where “and” joins values, the source holds several entries; their conditions need not be identical. Identical values can stand only once. Values without a mark were called inactive. Inconclusive results are not listed. Where a call stands in place of a potency, no number is given. Calls of active or inactive are those of the source. Calls follow the shape of the dose curve; as a rule, active = well fitted curve in the direction sought with a large enough effect; inconclusive = small, poorly fitted or top-dose-only effect, or another doubt; inactive = no such curve, though single readings can be large; an effect the other way counts as inactive or inconclusive. Peptide text beside a SMILES is read from it.

`CN(C)C(=O)[C@H](O)[C@H](Cc1ccccc1)NC(=O)c1cc2cc(Cl)ccc2[nH]1`: the Potency result in assay [1], in [2], in assay [3] and in assay [4] was “inactive” each time. In [5], the outcome was inactive. Turning to `COc1ccc(C2(C#N)CCC(C(=O)O)CC2)cc1OC1CCCC1` (stereo unspecified), the Potency entry in [1], in assay [2] and in assay [6] was “inactive” throughout. For `N[C@@H](Cc1cc(I)c(Oc2cc(I)c(O)c(I)c2)c(I)c1)C(=O)O`, the Potency result in [7], in assay [8], in assay [3] and in [10] was “inactive” throughout. The Potency in assay [2] was 6.31 µM (active); in [9] it was 10 µM (active). In [4], the activity change, negative = inhibition was -3.48% [at 0.566 µM].

With `COc1cc(Nc2c(C#N)cnc3cc(OCCCN4CCN(C)CC4)c(OC)cc23)c(Cl)cc1Cl`, the Potency entry in assay [1] and in [2] was “inactive” each time. Further, in assay [10], the Potency was 7.45 µM (active). Regarding `Clc1ccc(C(Cn2ccnc2)OCc2c(Cl)cccc2Cl)c(Cl)c1` (stereo unspecified), the Potency result in assay [2] and in assay [10] was “inactive” throughout.

As for `COc1cc2c(N3CCN(C(=O)Nc4ccc(OC(C)C)cc4)CC3)ncnc2cc1OCCCN1CCCCC1`, the Potency result in [1] and in assay [2] was “inactive” each time. On to `O=C1CCc2ccc(OCCCCN3CCN(c4cccc(Cl)c4Cl)CC3)cc2N1`, for which the Potency entry in assay [10] is “inactive”. Consider `Oc1ccc(-c2nc(-c3ccc(F)cc3)c(-c3ccncc3)[nH]2)cc1`, for which the Potency result in assay [3] is “inactive”. Besides, the outcome in [5] was inactive. Regarding `Cc1cc(C2CCCCC2)n(O)c(=O)c1`, the Potency entry in assay [10] is “inactive”.

In the case of `CC(C)Oc1ccc2c(=O)c(-c3ccccc3)coc2c1`, the Potency entry in assay [10] is “inactive”.

For the compound `Cc1cccc(C)c1OCC(=O)N[C@@H](Cc1ccccc1)[C@@H](O)C[C@H](Cc1ccccc1)NC(=O)[C@H](C(C)C)N1CCCNC1=O`, the Potency result in [10] was “inactive”.

For `CCOC(=O)c1c(C)n(C)c2ccc(O)cc12`, the Potency result in assay [10] was “inactive”.

For `Cc1c(OCC(F)(F)F)ccnc1CS(=O)c1nc2ccccc2[nH]1` (stereo unspecified), the Potency result in assay [3], in assay [4], in assay [10] and in assay [6] was “inactive” each time. Also, the result in assay [5] was inactive. `COCCCN1CCC(NC(=O)c2cc(Cl)c(N)c3c2OCC3)CC1`: the Potency entry in [10] was “inactive”. Same read-out and setting: the same measure for `CCCCc1ccc2nc(NC(=O)OC)[nH]c2c1`: “inactive”.

In the case of `S=c1nc[nH]c2nc[nH]c12`, the Potency result in [3], in assay [10] and in assay [6] was “inactive” in each case. Also, the Potency in [4] is 20.8 µM (active). Consider `Oc1ccc(OCc2ccccc2)cc1`, for which the Potency entry in assay [10] was “inactive”. On the same count and under the same terms, to `Cc1nc2n(c(=O)c1CCN1CCC(c3noc4cc(F)ccc34)CC1)CCCC2` belongs “inactive”. Turning to `Cc1ccc(C)c(OCCCC(C)(C)C(=O)O)c1`, in assay [10], the Potency entry was “inactive”. Still for that read-out and setting: to `Cc1ccc(S(=O)(=O)NC(=O)NN2CC3CCCC3C2)cc1` (stereo unspecified) belongs “inactive”; to `COC(=O)[C@H](Cc1ccccc1)NC(=O)[C@@H](N)CC(=O)O` (H-Asp-Phe-OMe), “inactive”; to `COC(=O)N[C@H](C(=O)N[C@@H](Cc1ccccc1)[C@@H](O)CN(Cc1ccc(-c2ccccn2)cc1)NC(=O)[C@@H](NC(=O)OC)C(C)(C)C)C(C)(C)C`, “inactive”. For `CS(=O)(=O)OCCCCOS(C)(=O)=O`, in [10], the Potency result was “inactive”.

In the case of `COc1c2occc2cc2ccc(=O)oc12`, the Potency result in assay [9], in assay [3], in [4], in [10] and in assay [6] was “inactive” in each case. `Cc1c(C(=O)NN2CCCCC2)nn(-c2ccc(Cl)cc2Cl)c1-c1ccc(Cl)cc1`: in assay [10], the Potency entry is “inactive”. For `Cc1nc(-c2ccc(OCC(C)C)c(C#N)c2)sc1C(=O)O`, the Potency entry in assay [3], in assay [4] and in assay [10] was “inactive” throughout.

In the case of `Nc1ncn([C@H]2C[C@H](O)[C@@H](CO)O2)c(=O)n1`, the Potency entry in assay [10] was “inactive”. On the same count and under the same terms, to `Cc1cc(=O)c2c(O)c3c(O)cc(=O)c4c3c3c(cc(O)c1c23)C(C)(C)C=4O` belongs “inactive”; to `N=C(N=C(N)N)N1CCOCC1`, “inactive”. For `CCc1nc(N)nc(N)c1-c1ccc(Cl)cc1`, the Potency result in assay [3] and in assay [6] was “inactive” throughout. Also, the Potency in assay [4] was 11.7 µM (active) and 16.5 µM (active). As for `Nc1cccc2c1CN(C1CCC(=O)NC1=O)C2=O` (stereo unspecified), the Potency result in assay [10] was “inactive”.

With `COc1cc2nc(N3CCN(C(=O)C4CCCO4)CC3)nc(N)c2cc1OC` (stereo unspecified), the Potency entry in assay [10] is “inactive”. Same read-out and setting: the same measure for `NC(=O)Cc1cccc(C(=O)c2ccccc2)c1N`: “inactive”; for `CCCCCCCCOc1ccccc1C(=O)Nc1ccc(C(=O)OCC[N+](C)(CC)CC)cc1`: “inactive”; for `CC1=C(C(=O)O)N2C(=O)[C@@H](NC(=O)[C@H](N)C3=CCC=CC3)[C@H]2SC1`: “inactive”.

As for `CCC[C@@H]1C[C@@H](C(=O)N[C@@H]([C@H]2O[C@H](SC)[C@H](O)[C@@H](O)[C@H]2O)[C@@H](C)O)N(C)C1`, in assay [10], the Potency result was “inactive”.

Regarding `COc1cc2c(cc1OC)C1CC(=O)C(CC(C)C)CN1CC2` (stereo unspecified), the Potency entry in [3] and in assay [4] was “inactive” throughout. Besides, the outcome in assay [5] was inactive. As for `O=C(O)c1cn(-c2ccc(F)cc2)c2cc(N3CCNCC3)c(F)cc2c1=O`, the Potency entry in assay [3], in assay [4] and in [10] was “inactive” throughout.

For `C=CCc1cc(OC)c(O)c(C(=O)NCCO)c1`, in [10], the Potency result is “inactive”.

On to `Clc1ccc(C(Cn2ccnc2)OCc2ccc(Sc3ccccc3)cc2)c(Cl)c1` (stereo unspecified), for which, in assay [10], the Potency entry is “inactive”. The same measure, in the same setting: to `CN(C)[C@@H](CCOc1cccc2ccccc12)c1ccccc1` belongs “inactive”; to `N=C(N)c1ccc2cc(OC(=O)c3ccc(N=C(N)N)cc3)ccc2c1`, “inactive”. Take `NNc1nncc2ccccc12`: the Potency entry in assay [10] is “inactive”. Further, the compound was classed as inactive in assay [5]. On to `COc1cc(OC)c(C(=O)CCCN2CCCC2)c(OC)c1`, for which the Potency result in assay [10] and in assay [6] was “inactive” throughout. `CC(S)C(=O)NCC(=O)O` (stereo unspecified): the Potency result in assay [10] is “inactive”. On to `CC1(C)NC(=O)N(c2ccc([N+](=O)[O-])c(C(F)(F)F)c2)C1=O`, for which the Potency entry in assay [10] and in assay [6] was “inactive” throughout. Besides, the outcome in assay [5] was inactive. For `CNC[C@H](O)c1ccc(O)c(O)c1`, the Potency result in assay [10] and in assay [6] was “inactive” in each case. For the same compound, in assay [5], the outcome was inactive. For the compound `O=C(NCC1CCCCN1)c1cc(OCC(F)(F)F)ccc1OCC(F)(F)F` (stereo unspecified), the Potency entry in assay [10] and in assay [6] was “inactive” each time. In the case of `NS(=O)(=O)c1cc(C(=O)O)c(NCc2ccco2)cc1Cl`, the Potency result in assay [10] was “inactive”. On to `Cc1cccc(CN2CCN(C(c3ccccc3)c3ccc(Cl)cc3)CC2)c1` (stereo unspecified), for which the Potency result in [10] and in assay [6] was “inactive” throughout. Take `CCN(CC)CCOc1ccc(Cc2ccccc2)cc1`: the Potency result in [10] and in [6] was “inactive” throughout.
